We go through 23 molecules from PubChem BioAssay (NCATS).

Results filed as inconclusive are left out. Where a structure was tested more than once in an assay, its records may differ in their call. Activity calls are given as the source filed them. Calls come from the whole dose curve; as a rule, active = well fitted curve in the direction sought with a large enough effect; inconclusive = small, poorly fitted or top-dose-only effect, or another doubt; inactive = no such curve, though single readings can be large; an effect the other way counts as inactive or inconclusive.

Experiment [1] deals with Retinal dehydrogenase 2 (Homo sapiens) (UniProt O94788). The experiment in a line: qHTS for Inhibitors of the Aldehyde Dehydrogenase Family (ALDH1A2) Confirmation screens (AID 2061314). Note: potency is the fitted concentration of half-maximal effect; nearly all actives have a fitted effect of over 65% in size. The following applies: ALDH1A2 enzyme inhibition qHTS confirmation; series mostly up to 45.9 µM. (In qHTS, concentration-response curves come from the screen itself.)
Experiment [2] has as its target Retinaldehyde dehydrogenase 3 (Homo sapiens) (UniProt P47895). The experiment in a line: qHTS for Inhibitors of the Aldehyde Dehydrogenase Family (ALDH1A3) Primary screen (AID 2061315).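 Note: plate controls were DMSO vehicle for no effect and reference inhibitor for full effect.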 Conditions: ALDH inhibition qHTS; series mostly up to 56 µM.
Experiment [3] deals with Aldehyde dehydrogenase 1A1 (Homo sapiens) (UniProt P00352). Description: qHTS for Inhibitors of the Aldehyde Dehydrogenase Family (ALDH1A1) Confirmatory screens (AID 2061316). Note: potency is the fitted concentration of half-maximal effect; nearly all actives have a fitted effect of over 65% in size. Conditions: ALDH inhibition qHTS; series mostly up to 47.3 µM.
The nature of experiment [4]: BET inhibitor-based combinations targeting novel dependencies in MECOM-rearranged (r) AML: SET-2 cell line (AID 2202231).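 For viability: plate controls were DMSO treated cells for no effect and wells without cells for full effect.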 Note: nearly all actives have a fitted effect of over 35% in size. Note: potency is the fitted concentration of half-maximal effect. Conditions: SET-2 AML cells viability, CellTiter-Glo luminescence, 48 h; viability: stronger effect = lower value, concentration not given here. The procedure, abridged:
(§1)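 Viability of cells (500 per well) is scored by luminescent CellTiter-Glo at 48 hr post-dosing. Eleven-point titrations are normalized to DMSO and empty controls and reduced to AUC values.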
Background: ATP-based viability assays read luminescence as a measure of living cells.

Experiment [5] is described as follows: BET inhibitor-based combinations targeting novel dependencies in MECOM-rearranged (r) AML: OCI-AML3 cell line (AID 2202232). Note: nearly all actives have a fitted effect of over 35% in size. Note: potency is the fitted concentration of half-maximal effect. Conditions: CellTiter-Glo luminescence, 48 h; Potency: OCI-AML3 viability; series mostly up to 46 µM. The procedure, abridged:
as §1

A short description of experiment [6]: BET inhibitor-based combinations targeting novel dependencies in MECOM-rearranged (r) AML: MV-4-11 cell line (AID 2202233). Note: nearly all actives have a fitted effect of over 45% in size. Note: potency is the fitted concentration of half-maximal effect. The following applies: MV-4-11 AML viability, CellTiter-Glo luminescence, 48 h; series mostly up to 46 µM. The gist of the method: (§2)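 Using pin-tool transfer, drugs were added in 11 doses to cells (500/well), incubated 48 hr, and assessed with CellTiter-Glo. Z-AUC is a mean-centring transformation applied separately to each screened line.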

Experiment [7] can be described thus: BET inhibitor-based combinations targeting novel dependencies in MECOM-rearranged (r) AML: HNT-34 cell line (AID 2202234). Note: nearly all actives have a fitted effect of over 35% in size. Note: potency is the fitted concentration of half-maximal effect. Conditions: HNT-34 AML viability, CellTiter-Glo luminescence, 48 h; series mostly up to 46 µM. The gist of the method:
as §2

Experiment [8] can be described thus: BET inhibitor-based combinations targeting novel dependencies in MECOM-rearranged (r) AML: UCSD-AML1 cell line (AID 2202235). Note: nearly all actives have a fitted effect of over 40% in size. Note: potency is the fitted concentration of half-maximal effect. The following applies: UCSD-AML1 AML cells viability, CellTiter-Glo, 48 h; series mostly up to 46 µM. The gist of the method: as §2
Experiment [9] in a line: BET inhibitor-based combinations targeting novel dependencies in MECOM-rearranged (r) AML: AML-191 cell line (AID 2202236; note: nearly all actives have a fitted effect of over 35% in size; note: potency is the fitted concentration of half-maximal effect). Conditions: AML-191 viability, CellTiter-Glo luminescence, 48 h; series mostly up to 46 µM. The gist of the method:
as §1

Experiment [10] can be described thus: BET inhibitor-based combinations targeting novel dependencies in MECOM-rearranged (r) AML: AML-194 cell line (AID 2202237;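 note: plate controls were vehicle wells for no effect and wells without cells for full effect; nearly all actives have a fitted effect of over 40% in size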). The following applies: AML-194 (MECOM-r AML) viability, CellTiter-Glo, 48 h; series mostly up to 46 µM. The gist of the method: as §1

For the molecule `Cc1c(C(=O)OCc2ccco2)[nH]c2c1C(=O)CC(c1ccco1)C2` (centres undefined), the Potency in [1] is 3180 nM (active); in experiment [3], 1420 nM (active). The Potency entry in experiment [2] was “inactive”.

Consider `Cc1ccc(CN(C)c2ncnc3ccc(-c4ccc(CO)o4)cc23)o1`, for which the values for the Potency in [1] and in experiment [3] were 11300 nM (active) and 2520 nM (active), respectively. In addition, in [2], the Potency entry is “inactive”.

On to `CN(C)c1ccc(-c2nc3ncc(Cl)c(N4CCN(CC(=O)Nc5nccs5)CC4)c3[nH]2)cc1`, for which, in experiment [4], the viability is 105% (inactive). Further, the Potency in experiment [5] was 1620 nM (active); in experiment [6], 723 nM (active).

`COc1nc(N)nc2c1ncn2C1OC(CO)C(O)C1O` (centres undefined): in [4], the viability was 114% (inactive). Besides, the Potency entry in experiment [5] and in experiment [6] was “inactive” throughout.

`Nc1nccn2c(C3CCC(C(=O)O)CC3)nc(-c3cc4cccc(Cl)c4[nH]3)c12` (centres undefined): in experiment [2], the Potency result was “inactive”. The Potency in [4] is 7420 nM (active); in experiment [5], 4680 nM (active); in [6], 2350 nM (active); in [7] it was 1480 nM (active); in experiment [8], 1050 nM (active).

For `CN1CCN(c2ccc(Nc3ncc4cc(C#N)c(=O)n(C5CCCC5)c4n3)cc2)CC1`, the Potency in experiment [4] was 1180 nM (active); in experiment [5] it was 105 nM (active); in [6] it was 186 nM (active).

As to `CC(=O)[C@]1(N)Cc2c(O)c3c(c(O)c2[C@@H](O[C@H]2C[C@H](O)[C@H](O)CO2)C1)C(=O)c1ccccc1C3=O`, the viability in experiment [4] was 106% (inactive). The Potency in [5] was 8330 nM (active).

With `CC1(C)C(N(O)C(=O)Nc2ccc(Cl)cc2)N(c2ccc(Cl)cc2)C(=O)N1CC(=O)N/N=C/C=C/c1ccc([N+](=O)[O-])o1` (centres undefined), the Potency was 20900 nM (active) in experiment [4], 3320 nM (active) in [5], 4680 nM (active) in experiment [6] and 13200 nM (active) in experiment [7].

Regarding `Cn1cc(/C=C2\C(=O)Nc3cccnc32)c2ccccc21`, the viability in experiment [4] is 86.8% (inactive).

Consider `O=C(NOCCO)c1cc(CN2OCCCC2=O)c(F)c(F)c1Nc1ccc(I)cc1F`, for which the viability in experiment [4] is 70.8% (inactive).

For the molecule `CN(Cc1ccc(/C=C/C(=O)NO)cc1)CC12CC3CC(CC(C3)C1)C2`, the Potency in experiment [4] is 105 nM (active); in [5], 148 nM (active); in [6], 93.4 nM (active); in experiment [7], 148 nM (active); in [8], 132 nM (active).

`C=CC(=O)N1C[C@H](Nc2ncnc3[nH]ccc23)CC[C@@H]1C`: in experiment [4], the viability is 94.9% (inactive).

For `COc1ccc2c(c1)CCc1sc(NC(=O)c3ccc(Br)cc3)nc1-2`, in experiment [3], the Potency is 10200 nM (active).

`C[C@H]1CC2[C@@H]3CCC4=CC(=O)C=C[C@]4(C)[C@@]3(F)[C@@H](O)C[C@]2(C)[C@@]1(O)C(=O)CO` (some centres undefined): the viability in experiment [4] was 115% (inactive). The Potency entry in experiment [5], in experiment [6] and in experiment [7] was “inactive” throughout.

For the molecule `Cc1ccnc(N(C)C(=S)N2CCN(c3cccc(C(F)(F)F)c3)CC2)c1`, in [3], the Potency is 11300 nM (active).

With `CNC(=O)Cn1cc(-c2ccc3c(c2)C(F)CC32NC(=O)N(CC(=O)N(Cc3ccc(F)cc3)[C@@H](C)C(F)(F)F)C2=O)cn1` (some centres undefined), the Potency in [4] was 3720 nM (active); in [6], 11800 nM (active); in experiment [7], 74.2 nM (active); in experiment [8], 118 nM (active) and inactive. The viability in experiment [4] is 103% (inactive). The Potency result in experiment [9] and in experiment [10] was “inactive” each time.

Turning to `Cn1nccc1Nc1nccc(-c2cc3c(s2)C(C)(C)N(CCN2CCOCC2)C3=O)n1`, the viability in experiment [4] was 105% (inactive). In addition, the Potency in experiment [5] was 1320 nM (active); in experiment [6] it was 4170 nM (active); in experiment [7] it was 6610 nM (active).

Take `COc1cc2c(cc1O)CCN[C@]21CS[C@@H]2c3c(OC(C)=O)c(C)c4c(c3[C@H](COC1=O)N1[C@@H]2[C@H]2c3c(cc(C)c(OC)c3O)C[C@@H]([C@@H]1O)N2C)OCO4`: the Potency in [4] is 9.6 nM (active); in [5] it was 9.6 nM (active); in [6], 4.3 nM (active); in experiment [7] it was 8.5 nM (active); in experiment [8], 9.6 nM (active); in experiment [9], 9.6 nM (active).

With `COc1ccc([C@@H](O)[C@@H](C)Oc2ccc([C@H]3O[C@H](c4ccc(O[C@H](C)[C@H](O)c5ccc(OC)c(OC)c5)c(OC)c4)[C@H](C)[C@H]3C)cc2OC)cc1OC`, the Potency was 13200 nM (active) in experiment [4]; 1050 nM (active) in [5]; 4170 nM (active) in experiment [6]; 23500 nM (active) in experiment [7]; 18600 nM (active) in [8].

Regarding `CC1Cc2ccccc2N1C(=O)Cc1nc(N2CCOCC2)cc(=O)[nH]1` (centres undefined), the viability in [4] was 99.9% (inactive).

With `CC(C)NCCCn1c(Sc2cc(Cl)cc(Cl)c2)nc2c(N)ncnc21`, the viability in experiment [4] is 98.3% (inactive). For the same molecule, the Potency in experiment [5] was 10500 nM (active); in experiment [6] it was 14800 nM (active).

Regarding `CN(Cc1ccccc1)C(=O)c1ccc(S(=O)(=O)Nc2ccccc2)cc1`, the Potency result in experiment [2], in experiment [5], in experiment [8], in experiment [9] and in [10] was “inactive” throughout. Also, the viability in experiment [4] was 103% (inactive).

As to `COc1ncc(-c2ccc3nccc(-c4ccnnc4)c3c2)cc1NS(=O)(=O)c1ccc(F)cc1F`, the Potency is 332 nM (active) in [4]; 83.3 nM (active) in experiment [5]; 105 nM (active) in [6]; 263 nM (active) in experiment [7]; 37.2 nM (active) in [8]; 209 nM (active) in experiment [9].

One may read the viability as a read-out of living cells in per cent, often relative to untreated cells.
